Screening results from PubChem.
GSH bead fluor = GSH bead compound fluorescence profile. 190,000 compounds, 0.25% hits. fluorescence (KMESF) at 10 µM. GSH beads flow cytometry, compound fluorescence 488/530 nm; stronger effect = higher value; in the data active means fluorescence above about 89;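 further: glutathione beads carrying GST-tagged Bcl family fusion proteins plus one bare bead set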
Avidin fluor = compound fluoresces at 488/530 nm on avidin beads; compound fluorescence 488/530 nm, flow cytometry; stronger effect = higher value; fluorescence (KMESF) at 10 µM; 220,000 compounds, 0.38% hits; AID 1775; in the data active means fluorescence above about 47
RGS16-Gao = RGS16-Galphao interaction regulator (human) | O15492+P09471 | bead-based flow cytometry RGS16-Galphao binding, fluorescence; actives lie on both sides | binding response (% of control), % at 10 µM | 220,000 compounds, 0.38% hits;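 further: Galphao activated by GDP with aluminum fluoride before binding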
RGS8-Gao = human RGS8-Galphao interaction regulation; P09471; multiplexed bead flow cytometry, RGS8-Galphao binding; actives lie on both sides; response (percent of control binding), % at 10 µM; 220,000 compounds, 0.34% hits; AID 1423; in the data active means response below about 60% or above about 140%; inactive means in between;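 further: Galphao activated as the GDP aluminium fluoride complex binding bead-coupled RGS8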
Target sequence (P09471 whole entry, looked up): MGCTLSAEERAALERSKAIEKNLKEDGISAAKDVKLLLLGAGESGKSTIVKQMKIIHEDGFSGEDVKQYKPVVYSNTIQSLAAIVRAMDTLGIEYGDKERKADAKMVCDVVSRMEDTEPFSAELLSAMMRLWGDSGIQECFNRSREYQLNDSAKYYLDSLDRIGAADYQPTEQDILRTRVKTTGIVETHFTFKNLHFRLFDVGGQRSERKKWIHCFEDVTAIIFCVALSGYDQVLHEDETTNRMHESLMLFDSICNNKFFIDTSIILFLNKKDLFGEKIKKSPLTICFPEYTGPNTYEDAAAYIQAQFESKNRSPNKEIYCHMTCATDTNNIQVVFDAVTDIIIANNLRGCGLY
RGS4-Gao reg = human RGS4-Galphao interaction regulation. P09471. Multiplexed bead flow cytometry, RGS4-Galphao binding; actives lie on both sides. binding response (% of control), % at 10 µM. 220,000 compounds, 0.33% hits. AID 1415; in the data active means binding response below about 49% or above about 150%; inactive means in between;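 further: fluorescent Galphao activated with aluminum fluoride binding bead-coupled RGS4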
RGS7-Gao reg = human RGS7-Galphao interaction regulation; P09471; Multiplexed bead flow cytometry, RGS7-Galphao binding; actives lie on both sides; binding response (% of control), % at 10 µM; 220,000 compounds, 0.35% hits; in the data active means binding response below about 49% or above about 150%; inconclusive means no clear call, values can overlap the other calls; inactive means in between;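 further: fluorescent Galphao held in activated GDP-AlF4 state binding bead-coupled RGS7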
RGS4-Gao HTS = regulators of human RGS4-Galphao interaction. RGS4–Galpha-o binding response, % at 10 µM. shares compounds with RGS16-Gao. AID 1504. 1,600 compounds, 99% hits. multiplexed bead flow cytometry, RGS–Galpha-o binding;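 further: fluorescently labeled Galpha-o bound to GDP with aluminium fluoride binding biotinylated RGS beads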
Avidin counter = counter-screen: compounds disrupting biotin binding to avidin beads | AID 1783 | inhibition, % at 10 µM | streptavidin beads, fluorescein-biotin binding, flow cytometry | shares compounds with RGS16-Gao | 1,700 tested, under 10 active;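 active means inhibition above 50%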;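 further: median green fluorescence of gated singlet beads compared with DMSO control wells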
RGS8-Gao confirm = confirmation of regulators of human RGS8-Galphao interaction; shares compounds with RGS16-Gao; bead-based flow cytometry RGS8-Galphao binding, fluorescence; actives lie on both sides; binding response (% of control), % at 10 µM; 1,700 compounds, 3% hits; in the data active means binding response below about 72% or above about 130%; inactive means in between;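 further: Galphao activated as GDP AlF4 complex before binding bead RGS8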
RGS7-Gao single = confirmation of regulators of human RGS7-Galphao interaction | bead-based flow cytometry RGS7-Galphao binding; actives lie on both sides | response (percent of control binding), % at 10 µM | 1,700 compounds, 7.8% hits | shares compounds with RGS16-Gao | AID 1837; in the data active means response below about 75% or above about 130%; inactive means in between;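 further: fluorescent Galphao activated with GDP and aluminum fluoride binding bead-coupled RGS7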
RGS16-Gao single = confirmation of regulators of human RGS16-Galphao interaction; shares compounds with RGS16-Gao; bead-based flow cytometry, RGS16-Galphao binding; actives lie on both sides; response (% of control binding), % at 10 µM; 1,700 compounds, 4% hits; AID 1838; in the data active means response below about 74% or above about 130%; inactive means in between;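 further: Galphao activated as the GDP aluminium fluoride complex binding bead-coupled RGS16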
RGS4-Gao confirm = RGS4-Galphao interaction regulation, single point confirmation; shares compounds with RGS16-Gao; RGS4-Galphao binding, multiplexed bead flow cytometry; actives lie on both sides; binding response (% of control), % at 10 µM; 1,700 compounds, 4% hits; AID 1840; in the data active means binding response below about 74% or above about 130%; inactive means in between
RGS19-Gao single = confirmation of regulators of human RGS19-Galphao interaction | shares compounds with RGS16-Gao | bead-based flow cytometry RGS19-Galphao binding; actives lie on both sides | response (percent of control binding), % at 10 µM | 1,700 compounds, 5% hits | AID 1841; in the data active means response below about 50% or above about 160%; inactive means in between
Target sequence (P09471 whole entry, looked up): as above
Target sequence (P49795 whole entry, looked up): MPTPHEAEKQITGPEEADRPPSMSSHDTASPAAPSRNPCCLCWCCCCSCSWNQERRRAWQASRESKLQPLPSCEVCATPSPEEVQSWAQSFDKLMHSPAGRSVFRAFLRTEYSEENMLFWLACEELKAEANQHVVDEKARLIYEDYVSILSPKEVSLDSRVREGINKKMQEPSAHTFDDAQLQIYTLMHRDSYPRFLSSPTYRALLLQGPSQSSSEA
Large screens that a line does not name were inactive (follow-up assays come after a bar, where shown); [ ] = remark or other dose. Hits are enriched below; roughly 1.2% of the tested compounds scored in any of these assays. Unless noted, how the calls were made is not given here.

Cc1onc(-c2ccccc2Cl)c1C(=O)Nc1nn[nH]n1	RGS8-Gao 52.7, RGS4-Gao reg 46.6 | Avidin counter inactive | RGS8-Gao confirm inactive | RGS7-Gao single inactive | RGS16-Gao single inactive | RGS4-Gao confirm inactive | RGS19-Gao single inactive
CSCCC(NC(N)=O)C(=O)NCc1ccccc1Cl (stereo unspecified)	RGS16-Gao -699 | RGS4-Gao HTS 74 | Avidin counter inactive | RGS8-Gao confirm inactive | RGS7-Gao single inactive | RGS16-Gao single inactive | RGS4-Gao confirm inactive | RGS19-Gao single inactive
C=CCN(C(=O)Nc1ccc(Cl)cc1)C1CC(=O)N(c2ccc(OC)cc2)C1=O (stereo unspecified)	none
CC(=O)OC(C)CS(=O)(=O)c1ccccc1 (stereo unspecified)	RGS16-Gao 21, RGS8-Gao 29, RGS4-Gao reg 35, RGS7-Gao reg 30 | Avidin counter inactive | RGS8-Gao confirm inactive | RGS7-Gao single inactive | RGS16-Gao single inactive | RGS4-Gao confirm inactive | RGS19-Gao single inactive
CC1=NN(C(=O)CSCc2ccccc2)C(O)(c2ccc(F)cc2)C1 (stereo unspecified)	RGS7-Gao reg inconclusive
CCOC(=O)CN1C(=O)S/C(=C/c2ccc3c(c2)n(C)c(=O)n3C)C1=O	RGS16-Gao 23 | RGS4-Gao HTS 85 | Avidin counter inactive | RGS8-Gao confirm inactive | RGS7-Gao single inactive | RGS16-Gao single inactive | RGS4-Gao confirm inactive | RGS19-Gao single inactive
CCCC(=O)Nc1sc(C(=O)Nc2cccc(N)c2)c(C)c1C(=O)OC	none
COc1ccc(S(=O)(=O)N2CCN(CCC(=O)Nc3ccccc3F)CC2)cc1	none (no result: Avidin fluor, RGS16-Gao, RGS8-Gao, RGS4-Gao reg, RGS7-Gao reg) | Avidin counter inactive | RGS8-Gao confirm inactive | RGS7-Gao single inactive | RGS16-Gao single inactive | RGS4-Gao confirm inactive | RGS19-Gao single inactive
C=CCn1c(=O)c(C#N)cc2c(=O)n3ccccc3nc21	none
C(=C/c1ccnc2nc(SC/C=C/c3ccccc3)nn12)/c1ccccc1	none
Cc1c(N=Nc2c(-c3ccc([N+](=O)[O-])cc3)[nH]n(C(N)=S)c2=O)cccc1[N+](=O)[O-]	none
Cc1cc(=O)oc2cc(OC(C)C(=O)N3CCOCC3)ccc12 (stereo unspecified)	none
CC(C)[C@H](N)c1nnc(SC/C=C/c2ccccc2)o1	none
CSc1nc2sc3c(c2c(=O)[nH]1)CCC3	none
COc1ccc(CNC(=O)C2CC(c3ccccc3[N+](=O)[O-])=NO2)cc1 (stereo unspecified)	none
O=C(/C=C/c1ccc(S(=O)(=O)N2CCOCC2)cc1)OCC(=O)c1ccc([N+](=O)[O-])cc1	RGS7-Gao reg inconclusive (no result: GSH bead fluor)
COC(=O)c1c(C)oc(C)c1S(=O)(=O)NC(C)(C)C	RGS7-Gao reg inconclusive (no result: GSH bead fluor)
Cc1ccc(NC(=O)CN(C)C(=O)COc2ccc(C(=O)c3ccc(F)cc3)cc2)cc1	none
CCOC(=O)c1cc(-c2c(Cl)cccc2Cl)no1	RGS7-Gao reg inconclusive (no result: GSH bead fluor)
COc1cc(-c2nnc(-c3ccccc3)o2)cc(OC)c1OC	none (no result: Avidin fluor, RGS16-Gao, RGS8-Gao, RGS4-Gao reg, RGS7-Gao reg)
O=C(Cc1ccc(Br)cc1)N(Cc1ccccc1)c1ccccn1	Avidin fluor 59, RGS7-Gao reg 151[activator] | RGS4-Gao HTS 112 | Avidin counter inactive | RGS8-Gao confirm inactive | RGS7-Gao single inactive | RGS16-Gao single inactive | RGS4-Gao confirm inactive | RGS19-Gao single inactive
Cc1ccsc1C(=O)Nc1nc2ccccc2[nH]1	RGS7-Gao reg inconclusive (no result: GSH bead fluor)
O=C(CS(=O)(=O)c1ccccc1)Nc1ccc(S(=O)(=O)Nc2ncccn2)cc1	RGS8-Gao 32.1, RGS4-Gao reg 34.8, RGS7-Gao reg 35.0 | Avidin counter inactive | RGS8-Gao confirm inactive | RGS7-Gao single inactive | RGS16-Gao single inactive | RGS4-Gao confirm inactive | RGS19-Gao single inactive
CCOC(=O)C(=O)Nc1ccccc1C(N)=O	none (no result: Avidin fluor, RGS16-Gao, RGS8-Gao, RGS4-Gao reg, RGS7-Gao reg) | Avidin counter inactive | RGS8-Gao confirm inactive | RGS7-Gao single inactive | RGS16-Gao single inactive | RGS4-Gao confirm inactive | RGS19-Gao single inactive
COc1ccc2c(c1)Cc1sc(NC(=O)c3ccco3)nc1-2	RGS8-Gao 58, RGS7-Gao reg 46 | RGS4-Gao HTS 53 | Avidin counter inactive | RGS8-Gao confirm inactive | RGS7-Gao single inactive | RGS16-Gao single inactive | RGS4-Gao confirm inactive | RGS19-Gao single inactive
O=C(Nn1c(-c2ccccc2)nc2ccccc2c1=O)c1cccs1	none
O=C(C1CCN(S(=O)(=O)c2cccc3cccnc23)CC1)N1CCN(C2CCCCC2)CC1	none
Cc1ccc(C)c(N2CN(Cc3cccnc3)CNC2=S)c1	RGS16-Gao 21.1 | RGS4-Gao HTS 93.5 | Avidin counter inactive | RGS8-Gao confirm inactive | RGS7-Gao single inactive | RGS16-Gao single inactive | RGS4-Gao confirm inactive | RGS19-Gao single inactive
O=C(C(Cc1ccccc1)n1cccc1)N1CCN(Cc2ccccc2)CC1 (stereo unspecified)	RGS8-Gao 144.1[activator] | RGS4-Gao HTS 113.2 | Avidin counter inactive | RGS8-Gao confirm inactive | RGS7-Gao single inactive | RGS16-Gao single inactive | RGS4-Gao confirm inactive | RGS19-Gao single inactive
Cn1c(COc2ccccc2)nnc1SCC(=O)Nc1ccc(S(N)(=O)=O)cc1	none (no result: Avidin fluor, RGS16-Gao, RGS8-Gao, RGS4-Gao reg, RGS7-Gao reg) | Avidin counter inactive | RGS8-Gao confirm inactive | RGS7-Gao single inactive | RGS16-Gao single inactive | RGS4-Gao confirm inactive | RGS19-Gao single inactive
COC(=O)Nc1nnc(/C=C/c2ccc(OC)cc2)s1	none
COc1ccc(CNC(=O)CN(Cc2ccccc2)C(=O)c2csnn2)cc1	none
